# According to PubChem BioAssay (NCI):
# About 83,000 compounds went through this panel and 20% of them were active in at least one assay; those are over-represented in the sample as a whole.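 Method: cells in 96-well plates; compound added at one concentration; 48 h incubation; percent growth measured; values under 10 scored active.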 Values without a mark were called inactive. The source made the active and inactive calls.
# Assays:
# Experiment in all cases: NCI-60 one-dose screen, 48 h (100 = growth as untreated, 0 = no growth, -100 = all killed)
# Conditions in all cases: 10 µM unless noted
# [1] = system: HCT-15 colon
# [2] = system: HT29 colon
# [3] = system: SNB-75 CNS
# [4] = system: SNB-19 CNS
# [5] = system: U251 CNS
# [6] = system: PC-3 prostate
# [7] = system: SK-MEL-5 melanoma
# [8] = system: UACC-62 melanoma
# [9] = system: LOX IMVI melanoma
# [10] = system: SK-MEL-28 melanoma
SMILES,growth [1],growth [2],growth [3],growth [4],growth [5],growth [6],growth [7],growth [8],growth [9],growth [10]
Cc1ccc([C@H]2c3[nH]c4ccccc4c3C[C@H]3C(=O)N(CCCCCCC(=O)NO)CC(=O)N23)s1,93.6%,56%,35.8%,62.7%,65%,61.9%,40.5%,33.3%,-93.2% (active),48.3%
N#Cc1c(-c2cccs2)cc(-c2cnccn2)nc1SCC(=O)N/N=C/c1ccccc1,39.1%,37.3%,12.6%,39.7%,11.9%,65.2%,4.1% (active),55.3%,-28.7% (active),43.9%
Cc1cc(C)cc(NC2=C(Cl)C(=O)c3nc(C)ccc3C2=O)c1,9.74% (active),107%,96.4%,75.9%,89.8%,59.4%,69%,92.7%,-3.79% (active),81.8%
CC(C)C(/C=C/c1[nH]ncc1-c1cc(Cl)ccc1O)N1CCOCC1 (stereo not given),94.9%,104%,65.3%,99.5%,97.3%,84.7%,95%,87.1%,98.8%,98.9%
Cc1ccsc1[C@H]1c2[nH]c3ccccc3c2C[C@H]2C(=O)N(CCCCCCC(=O)NO)CC(=O)N12,99.1%,87.3%,51.8%,81.1%,83.8%,78.6%,83.4%,57.9%,-71.9% (active),73.7%
CCCCSC1=C(Cl)CN(c2ccc(Cl)cc2)C1=O,96.1%,105%,104%,93.3%,93.6%,98.4%,98.3%,93.4%,62.4%,102%
CCOC(=O)c1ccc(NC2=C(Cl)C(=O)c3nc(C)ccc3C2=O)cc1,-48.5% (active),71.5%,70.1%,68.1%,63.8%,48%,63.6%,55.5%,0.747% (active),55.2%
C=C(C)[C@@H]1CC[C@]2(C(=O)NC3CCCCC3)CC[C@]3(C)[C@H](CC[C@@H]4[C@@]5(C)CC[C@H](N)C(C)(C)[C@@H]5CC[C@]43C)[C@@H]12,39%,71.8%,83.9%,103%,88.8%,72.8%,92.7%,104%,-75.1% (active),109%
CCNCCOc1ccc(/C(=C(/CC)c2ccc(Cl)cc2)c2ccc(OCCCN(C)C)cc2)cc1,-84.8% (active),-36.4% (active),-71.1% (active),-86% (active),-70.7% (active),-56.4% (active),-95.2% (active),-90% (active),-89.2% (active),-94.3% (active)
CNCCN(C)c1ccc(Nc2cc(NC3CC3)n3ncc(C#N)c3n2)cc1NC(C)=O,9.77% (active),16.4%,-24.3% (active),10.1%,5.12% (active),10.7%,-1.54% (active),-24.9% (active),-25.7% (active),13%
CS(=O)(=O)c1ccc(/C(=N/N=C(N)N)c2ccc(F)cc2)cc1,74.9%,91.5%,94.6%,63%,67.2%,73.9%,82.8%,74.6%,54.4%,95.5%
C#C[C@]1(O)CC[C@H]2[C@@H]3CC=C4c5sc(N(C)c6ccccc6)nc5CC[C@]4(C)[C@H]3CC[C@@]21C,27.8%,-3.51% (active),99.8%,91.3%,60.6%,59.1%,87.3%,77%,67.8%,76.9%
CCCCN1C(=O)/C(=c2\sc3n(c2=O)C2C(NN=3)N(CC)C(=O)N2CC)c2cccc(C)c21 (stereo not given),14.9%,16.5%,14.1%,39.4%,39.1%,34.4%,29.6%,38.7%,42.4%,68.2%
Cn1cc(-c2nnc(N)nc2-c2c[nH]c3ccc(Br)cc23)c2cc(Br)ccc21,91.3%,97.1%,82.3%,98.7%,99.7%,102%,101%,97.7%,101%,101%
C=C(C)[C@@H]1CC[C@]2(COP(=O)(OCC)OCC)CC[C@]3(C)[C@H](CC[C@@H]4[C@@]5(C)CC[C@H](OP(=O)(OCC)OCC)C(C)(C)[C@@H]5CC[C@]43C)[C@@H]12,6.86% (active),35.2%,75.3%,50.7%,42.2%,22.7%,11.5%,43.1%,25.4%,77.5%
COc1ccc2sc(NC(=O)CCCCCCNC(=O)C(O)(O)C(F)(F)F)nc2c1,5.37% (active),5.06% (active),41.4%,15.9%,-51.5% (active),34.1%,-82.2% (active),-64.6% (active),-81% (active),1.51% (active)
N#Cc1c(-c2ccc(Br)cc2)cc(-c2c[nH]c3ccccc23)nc1N,16.8%,27.4%,37.9%,66.1%,52.6%,55.2%,58.9%,64.9%,28.7%,59.3%
Cc1nc(N)sc1-c1csc(Nc2ccc(C(F)(F)F)cc2)n1,7.03% (active),-27.6% (active),56.5%,47.3%,53.3%,36.5%,-43% (active),22.2%,6.07% (active),42.1%
CSc1ccc(C(=NNS(=O)(=O)c2ccc(C)cc2)c2ccc(Cl)cc2)cc1,101%,99.8%,85.4%,105%,103%,86.4%,99.3%,90.1%,106%,102%
CCOC(=O)c1cnc2c(-c3ccc(Cl)c(Cl)c3)cnn2c1,40.8%,56.8%,59.9%,82.5%,80.4%,73%,79.8%,60.8%,79%,80.4%
